# In PubChem BioAssay (NCATS):
# Records with an inconclusive call do not appear. Where a call stands in place of a potency, no number is given. Calls of active or inactive are those of the source. Calls follow the shape of the dose curve; as a rule, active = well fitted curve in the direction sought with a large enough effect; inconclusive = small, poorly fitted or top-dose-only effect, or another doubt; inactive = no such curve, though single readings can be large; an effect the other way counts as inactive or inconclusive.
# Key:
# [1] = NS1 protein of Zika virus - qHTS assay to identify small molecule inhibitors in human HEK 293 cells (AID 1347053); also: series mostly up to about 46 µM; nearly all actives have a fitted effect of over 55% in size
# Method in brief: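 HEK 293 cells pretreated with compound for 1 h, then infected with ZIKV MR766 (MOI 0.5) for 24 h at 37 C. NS1 detected by TR-FRET with two anti-NS1 antibodies; normalized to uninfected (0%) and infected (100%) wells.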
# [2] = qHTS of pediatric cancer cell lines to identify multiple opportunities for drug repurposing: Primary screen for TC32 cells (AID 1347089); also: nearly all actives have a fitted effect of over 60% in size; also: potency is read from the fitted curve at half-maximal effect
# Method in brief: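 Luminescent CellTiter-Glo read-out of metabolically active TC32 cells after 48 h compound exposure. Primary: MIPE 11-point, 0.78 nM–46 µM; NPC 8-point, 0.59 nM–46 µM. Confirmatory: 11-point dilutions.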
# [3] = qHTS of pediatric cancer cell lines to identify multiple opportunities for drug repurposing: Primary screen for SJ-GBM2 cells (AID 1347091); also: potency is read from the fitted curve at half-maximal effect
# Method in brief: (§1)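 Eight- or eleven-point concentration series, 48 h treatment at 37 degrees C in growth media; readout CellTiter-Glo luminescence. Potency and efficacy were taken from the concentration-response curves.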
# [4] = qHTS of pediatric cancer cell lines to identify multiple opportunities for drug repurposing: Primary screen for BT-37 cells (AID 1347094); also: series mostly up to about 57 µM
# Method in brief: (§2)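 Cells plated at 500-1,000/well in growth medium, compounds added after 5 h. MIPE tested at 11 points (from 0.78 nM), NPC at 8 points (from 0.59 nM). CellTiter-Glo luminescence after 48 h; concentration-response curves from primary screen.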
# [5] = qHTS of pediatric cancer cell lines to identify multiple opportunities for drug repurposing: Primary screen for NB-EBc1 cells (AID 1347095)
# Method in brief: as §2
# [6] = qHTS of pediatric cancer cell lines to identify multiple opportunities for drug repurposing: Primary screen for U-2 OS cells (AID 1347096); also: nearly all actives have a fitted effect of over 50% in size
# Method in brief: (§3)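 Cells (500-1,000/well) in growth media were settled 5 h at 37 degrees C, then given compounds for 48 h. Viability was read as CellTiter-Glo luminescence. Primary runs used MIPE at 11 points (0.78 nM-46 µM) and NPC at 8 points (0.59 nM-46 µM); follow-ups used 11 points.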
# [7] = qHTS of pediatric cancer cell lines to identify multiple opportunities for drug repurposing: Primary screen for SK-N-SH cells (AID 1347098); also: nearly all actives have a fitted effect of over 65% in size; also: potency is read from the fitted curve at half-maximal effect
# Method in brief: (§4)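 Cells (500-1,000/well) rested 5 h, then received compounds for 48 h; metabolically active cells were measured by CellTiter-Glo luminescence. Final concentrations spanned up to 46 µM (MIPE, 11-point) or 0.59 nM-46 µM (NPC, 8-point) in primary screens, 11-point in follow-ups.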
# [8] = qHTS of pediatric cancer cell lines to identify multiple opportunities for drug repurposing: Primary screen for Rh18 cells (AID 1347102); also: nearly all actives have a fitted effect of over 65% in size
# Method in brief: as §3
# [9] = qHTS of pediatric cancer cell lines to identify multiple opportunities for drug repurposing: Primary screen for OHS-50 cells (AID 1347103); also: nearly all actives have a fitted effect of over 40% in size; also: potency is read from the fitted curve at half-maximal effect
# Method in brief: as §4
# [10] = qHTS of pediatric cancer cell lines to identify multiple opportunities for drug repurposing: Primary screen for A673 cells (AID 1347092); also: nearly all actives have a fitted effect of over 45% in size
# Method in brief: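 A673 cells (500-1,000 cells/well in growth media) were pre-incubated 5 h at 37 degrees C, then exposed to compounds for 48 h. Viability was read as CellTiter-Glo luminescence; concentration-response curves came directly from the primary screen.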
# [11] = qHTS of pediatric cancer cell lines to identify multiple opportunities for drug repurposing: Primary screen for Saos-2 cells (AID 1347097); also: nearly all actives have a fitted effect of over 40% in size; also: potency is read from the fitted curve at half-maximal effect
# Method in brief: as §2
# [12] = qHTS of pediatric cancer cell lines to identify multiple opportunities for drug repurposing: Primary screen for NB1643 cells (AID 1347099); also: nearly all actives have a fitted effect of over 50% in size; also: potency is read from the fitted curve at half-maximal effect
# Method in brief: as §2
# [13] = qHTS of pediatric cancer cell lines to identify multiple opportunities for drug repurposing: Primary screen for LAN-5 cells (AID 1347100)
# Method in brief: as §3
# [14] = qHTS of pediatric cancer cell lines to identify multiple opportunities for drug repurposing: Primary screen for BT-12 cells (AID 1347101); also: nearly all actives have a fitted effect of over 25% in size; also: potency is read from the fitted curve at half-maximal effect
# Method in brief: as §4
# [15] = qHTS of pediatric cancer cell lines to identify multiple opportunities for drug repurposing: Primary screen for DAOY cells (AID 1347090); also: series mostly up to about 46 µM; nearly all actives have a fitted effect of over 55% in size
# Method in brief: as §1
# [16] = qHTS of pediatric cancer cell lines to identify multiple opportunities for drug repurposing: Primary screen for SK-N-MC cells (AID 1347093); also: potency is read from the fitted curve at half-maximal effect
# Method in brief: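 Metabolically active cells were quantified by ATP-dependent luminescence (CellTiter-Glo, 15 min at room temperature) following 48 h treatment. Cells had been plated at 500-1,000 per well and settled for 5 h beforehand.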
SMILES,Potency [1],Potency [2],Potency [3],Potency [4],Potency [5],Potency [6],Potency [7],Potency [8],Potency [9],Potency [10],Potency [11],Potency [12],Potency [13],Potency [14],Potency [15],Potency [16]
C[C@]12CCC(=O)C=C1C=C[C@@H]1[C@@H]2CC[C@@]2(C)[C@H]1CC[C@@]21CCC(=O)O1,inactive,inactive,inactive,inactive,inactive,inactive,inactive,inactive,15.5 µM (active),,,,,,,
CC(=C(CCOC(=O)C(C)C)SSC(CCOC(=O)C(C)C)=C(C)N(C=O)Cc1cnc(C)nc1N)N(C=O)Cc1cnc(C)nc1N,inactive,inactive,inactive,inactive,inactive,inactive,inactive,inactive,,inactive,inactive,inactive,inactive,inactive,,
CCOC(=O)C(C#N)=C(c1ccccc1)c1ccccc1,inactive,,inactive,inactive,inactive,inactive,inactive,inactive,,inactive,inactive,inactive,inactive,inactive,inactive,inactive
O=C1OC(CN2CCOCC2)CN1/N=C/c1ccc([N+](=O)[O-])o1 (stereo not given),inactive,inactive,,inactive,inactive,inactive,inactive,inactive,inactive,,inactive,inactive,inactive,inactive,,inactive
CN1CCC[C@@H]1CCO[C@](C)(c1ccccc1)c1ccc(Cl)cc1,inactive,inactive,21.1 µM (active),,,inactive,15.4 µM (active),,,,21.1 µM (active),inactive,,27.6 µM (active),,29.9 µM (active)
C[C@H]1[C@H]2CC[C@H]3[C@@H]4CC=C5C[C@@H](N(C)C)CC[C@]5(C)[C@H]4CC[C@]23CN1C,inactive,,inactive,,inactive,inactive,inactive,inactive,,,,inactive,inactive,inactive,inactive,
CCOC(=O)[C@@](C)(N)Cc1ccc(O)c(O)c1,inactive,21 µM (active),inactive,inactive,inactive,inactive,,inactive,,,,23.7 µM (active),inactive,,,
OC1C(O)C(O)C(O)C(O)C1O (stereo not given),inactive,,inactive,inactive,inactive,inactive,inactive,inactive,inactive,inactive,inactive,inactive,inactive,inactive,inactive,inactive
CC(=O)Nc1ccc(CC(=O)O)cc1,inactive,inactive,,inactive,inactive,inactive,inactive,inactive,inactive,inactive,inactive,inactive,inactive,inactive,,inactive
Cc1cc(NS(=O)(=O)c2ccc(N)cc2)nc(C)n1,inactive,,inactive,inactive,inactive,inactive,inactive,inactive,inactive,inactive,,inactive,inactive,inactive,inactive,inactive
